# Bioassay records (PubChem)
# This is a sample that favours compounds with a hit; in the whole collection about 21% have one here.
# Pf growth 48h – Primary qHTS for delayed death inhibitors of the malarial parasite plastid, 48 hour incubation | Potency, µM (titrated, usually from 28.7 µM), for inactives: at the top dose activity change, negative = inhibition, most hits filed as inhibitors | P. falciparum luciferase growth in erythrocytes, 48 h | 310,000 compounds, 5.9% hits | AID 504832, 2011; also: potency is read from the fitted curve at half-maximal effect; % is scaled to controls: 0 for no effect and ±100 for the full control effect
#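 Luciferase-expressing P. falciparum in infected erythrocytes (2% hematocrit, 0.1% parasitemia final) in RPMI 1640/0.5% Albumax were exposed to compound for 48 hours at 37 C, 5% CO2; growth read as luminescence.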
# Cycloheximide cs – Cycloheximide Counterscreen for Small Molecule Inhibitors of Shiga Toxin; cell reporter, cycloheximide protein synthesis inhibition counterscreen; max response, %; 300,000 compounds, 12% hits; AID 2314, 2010; in the data active = max response mostly above about 13%, no sharp cut-off; inactive = mostly below about 14%; also: read at 38.3 µM for the half of the compounds with a filed dose; 0% is about no effect
# HCV inhibitor – qHTS Assay for Inhibitors of Hepatitis C Virus (HCV) | AID 651820, 2012 | Huh7.5.1 HCVcc-Cre infection, luciferase reporter, 44 h | 340,000 compounds, 3.4% hits | Potency, µM (highest dose often 41.8 µM), for the others: at the highest dose activity change, negative = inhibition, hits mostly inhibitors; also: potency is read from the fitted curve at half-maximal effect; % is scaled to controls: 0 for no effect and ±100 for the full control effect
#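 Infectious HCVcc-Cre (~0.5 moi) was added to cells just after compound, with cells seeded 4 h earlier at 1,000 per well. Luciferase activity after 44 h culture reported infection; substrate was incubated 15 min at room temperature before reading.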
# Shiga inhibitor – A qHTS for Small Molecule Inhibitors of Shiga Toxin; Vero cells, Shiga toxin protein synthesis inhibition reporter; inhibition, % at 38.7 µM; 290,000 compounds, 9.2% hits; AID 2315, 2010; in the data active = inhibition mostly above about 28%, no sharp cut-off; inactive = mostly below about 43%; also: 0% is about no effect
# HCMV inh – qHTS Assay for inhibitors of the human cytomegalovirus (HCMV). HFF cells, HCMV-luciferase reporter, 72 h; hits give low values. activity change, negative = inhibition, % at 57.5 µM. 410,000 compounds, 4.5% hits; in the data active = activity change below about -60%; inconclusive = no clear call, values can overlap the other calls; inactive = above about -39%; also: % is scaled to controls: 0 for no effect and ±100 for the full control effect
#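 Luciferase read-out from HCMV-luciferase-infected HFFs (MOI 1 PFU/cell) 72 h post infection at 37C; compounds added after 16 h cell attachment; activity normalized between buffer-only basal and Salinomycin (10uM) inhibitor controls.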
# Pf growth 96h – Primary qHTS for delayed death inhibitors of the malarial parasite plastid, 96 hour incubation; P. falciparum luciferase reporter growth, 96 h; Potency, µM (doses to about 28.7 µM), for the others: at the highest dose activity change, negative = inhibition, most hits filed as inhibitors; 320,000 compounds, 6.9% hits; also: potency is read from the fitted curve at half-maximal effect; % is scaled to controls: 0 for no effect and ±100 for the full control effect
#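 96 h incubation, 37 C, 5% CO2, of luciferase-reporter P. falciparum-infected RBCs (2% hematocrit, 0.05% parasitemia final) with test compounds; endpoint luminescence.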
# Starred values were filed as active, the others as inactive; ? = inconclusive; · = not tested or not shown; + = active, no number; ! = a repeat was not active; [ ] = remark or other dose. Unless noted, calls follow the shape of the dose curve; as a rule, active = well fitted inhibition curve with a large enough effect; inconclusive = small, poorly fitted or top-dose-only effect, or another doubt; inactive = no such curve, though single readings can be large or run the other way.
SMILES,Pf growth 48h,Cycloheximide cs,HCV inhibitor,Shiga inhibitor,HCMV inh,Pf growth 96h
COCCC(=O)NC12CC3CC(CC(C3)C1)C2,2.6%,-2.3,0.2%,-6.6,11.5,·
COc1ccc(CC(=O)NCC2CCCN(Cc3cccc(C(F)(F)F)c3)C2)cc1 (centres undefined),0.0%,0.6,21.5%,48.5,6.9,158.6%
CCC(C)NC(=O)c1cnn2c1NC(c1cccs1)CC2C(F)(F)F (centres undefined),-6.2%,-4.3,-0.6%,-16.0,-38.2,3.3%
CC1CCCN(CCCNC(=O)Cn2ncc3c([nH]c4ccccc43)c2=O)C1 (centres undefined),·,·,·,·,29.4,·
COc1ccc(NC(=O)c2cc3ccccc3oc2=O)cc1,·,·,·,·,98.9,·
C(=Cc1c[nH]c2ccccc12)c1ccc2ccccc2n1,·,·,5.62µM*,·,-91.8*,·
CCCc1c(O)c2ccccc2[nH]c1=O,14.2%,-1.7,17.7%,4.2,4.2,-18.8%
COc1ccc(CNC(=O)c2ccc(S(=O)(=O)N3CC(C)CC(C)C3)cc2)cc1OC (centres undefined),·,·,?,·,-16.4,·
Cc1cc(C)n2cc(CSc3nc4cc(Cl)ccc4o3)nc2n1,20.3%,-4.1,2.6%,-24.4,?,·
COc1ccc(Nc2c(-c3ccc(C)o3)nc3ccc(Cl)cn23)cc1,·,·,·,·,0.5,·
NNc1nc2sc3c(c2c(=O)n1-c1ccccc1)CCCC3,-21.4%,23.4*,-1.6%,74.9,?,-16.3%
CC/C(=N\NC(=S)Nc1cc(C)ccc1C)c1ccc(OC(F)F)cc1,?,0.5,12.6µM*,-5.9,-26.3,?
CCn1cc(CN2CCCC(C(=O)c3ccc(-c4ccccc4)cc3)C2)cn1 (centres undefined),41.7%,-1.8,?,-10.2,-61.0*,-17.7%
CC1CCN(c2ccc3c(c2)S(=O)(=O)c2cccc(C(=O)NC[C@@H]4CCCO4)c2C3=O)CC1,·,·,?,·,-94.1*,·
COc1ccc(S(=O)(=O)NC(=O)C2(C)CCN2C(=O)CC2CC2)cc1 (centres undefined),·,·,·,·,37.5,·
C#CCN1C=CC(=O)[C@@H](OC(=O)NCCC)[C@H]1c1ccccc1Br,·,·,9.5%[8.37 µM],·,4.1,·
CCC(=O)Nc1ccc2oc(-c3cccc(C)c3)nc2c1,39.9%,34.8*,-12.5%,+,136.1,19.2%
Cc1ccc(OCc2cc(C(=O)N3CCN(c4ccccc4)CC3)no2)cc1C,56.3%,40.9*,-5.2%,59.2*,154.6,18.0%
C/C(=N\Nc1ncc(Cl)cc1Cl)c1ccc(OC(F)F)cc1,35.3%,50.2*,-7.4%,42.3*,?,79.8%
Cc1cc(C)n2cc(CSc3nc4ccccc4s3)nc2n1,108.2%,35.7*,-5.1%,39.5*,65.3,-25.5%
CCCCN(C)C(=O)c1cc2cc3ccc(OC)cc3nc2s1,114.3%,25.1*,11.2µM*,56.6*,50.1,26.9%
O=C(N/N=C/c1cccs1)c1ccc2ccccc2c1,-11.3%,53.8*,-22.1%,109.1*,1.4,20.1%
CC1CCc2c(sc(NC(=O)CN3CCN(C(=O)c4ccco4)CC3)c2C#N)C1 (centres undefined),?,-1.2,-19.5%,-14.1,?,?
CC(=O)C1=C(O)C(=O)N(c2ccc(Br)cn2)C1c1ccccc1F (centres undefined),22.6%,14.2,10.9%,17.6,?,79.7%
CC#CC[N+](C)(C)CCCCCCCCCC,0.738µM*,-0.4,?,10.4,-65.0*,?
SMILES,Pf growth 48h,Cycloheximide cs,HCV inhibitor,Shiga inhibitor,HCMV inh,Pf growth 96h
COc1cc(Cl)c(C)cc1NC(=O)CSc1nc2c(c(=O)[nH]1)CCC2,·,·,·,·,11.1,·
COCCNc1cc(C)nc2cc(-c3ccc(C)cc3)nn12,23.9%,15.3*,?,99.9,-10.2,4.5%
O=C(NC(=S)Nc1ccc(CN2CCOCC2)cc1)c1cccc(F)c1,-4.7%,22.5*,0.0%,24.6,-34.3,-3.1%
CCCc1cc(C(=O)Nc2cccc3ccccc23)n(C)n1,8.8%,-2.5,-13.8%,1.5,?,-11.4%
CC(C)c1cnc2c(c1SCC(=O)NCc1ccccc1)c(=O)n(C)c(=O)n2C,·,·,·,·,2.9,·
O=C(c1cc2cc([N+](=O)[O-])ccc2s1)N1CCOCC1,13.1%,10.0,4.8%,11.3,-35.0,20.4%
Cc1ccc(C2(CC(=O)O)CCOC(C)(C)C2)cc1 (centres undefined),-12.8%,-1.4,-1.1%,1.3,3.9,9.28µM*
CCC(C)(C)c1ccc(OCCCC[n+]2cccc(C)c2C)c(C(C)(C)CC)c1,0.828µM*,-2.3,17.8µM*,-24.2,-96.6*,0.37µM*
CCN1CCN(C(=O)C(=O)c2c(C)[nH]c3ccccc23)CC1,?,-2.2,-1.5%,-20.4,23.8,33.5%
COc1ccc(OCCCC(=O)Nc2ccc3c(c2)OCO3)cc1,3.1%,0.8,-15.8%,16.8,-2.8,?
Nc1cc(Nc2ccc(Br)cc2)nc(N)n1,?,40.4*,0.2%,69.7*,52.4,10.4µM*
Cc1cccc(N2CCN(C(=O)c3cccn4c(=O)c5cc(Cl)ccc5nc34)CC2C)c1 (centres undefined),·,·,·,·,7.9,·
CCOc1ccc(NC(=O)CC2C(=O)N(c3ccc(F)cc3)C(=O)N2Cc2ccc(OC)c(OC)c2)cc1 (centres undefined),·,·,·,·,10.1,·
CCOC(=O)N1CCC(NC(=O)CC2C(=O)NCCN2Cc2ccccc2)CC1 (centres undefined),16.6%,8.9,1.4%,-7.2,15.6,9.28µM*
CN1C(=O)/C(=C2\SC(=S)N(NC(=O)c3cccnc3)C2=O)c2ccccc21,9.3%,-1.7,14.5%,-2.3,105.8,2.94µM*
C=CCCC(=O)NC1CC(C)(C)Cc2c1cnn2-c1cccc(F)c1 (centres undefined),?,3.0,-11.4%,6.9,-1.8,?
CC(=O)C1=C(O)C(=O)N(c2ccc(Br)cn2)C1c1cccc([N+](=O)[O-])c1 (centres undefined),1.6%,-1.9,11.8%,4.6,-104.9*,?
CCN(CC)S(=O)(=O)c1ccc2c(c1)nc(CCC(=O)Nc1ccc(N3CCOCC3)cc1)n2C,14.7µM*,-0.8,?,2.9,25.6,?
CC(=O)c1cccc(NS(=O)(=O)c2ccc3c(c2)N(C(C)=O)CCO3)c1,25.2%,-2.7,?,-7.1,-19.7,?
CC(=O)Nc1ccc(/C=N/Nc2nncc3ccccc23)cc1,210.6%,49.9*,-32.1%,83.3*,90.7,148.8%
N#Cc1cc2c(nc1SCC(=O)Nc1ccc(C(F)(F)F)cc1)C1CCN2CC1,·,·,·,·,-75.4*,·
CCCC(Oc1ccc(Br)cc1)c1nc2c3cc(OC)c(OC)cc3nc(=S)n2[nH]1 (centres undefined),?,6.2,?,-23.6,-86.3*,-27.2%
CC(=O)C1=CCC(c2ccc(Br)cc2)N(S(=O)(=O)c2ccc(C)cc2)C1 (centres undefined),·,·,·,·,-37.9,·
CCN(CC)CCCN1C(=O)C(=O)/C(=C(/O)c2ccc3c(c2)CC(C)O3)C1c1cccnc1 (centres undefined),10.8%,1.5,·,17.6,·,1.47µM*
